Several values for one entry are separate records, joined by “and”; a condition that tells them apart may be missing. Equal values may be shown once. Activity calls are given as the source filed them.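 How the source made its calls: active means thallium flux through the channel raised or lowered by more than 3 SD from vehicle-only wells, actives on both sides; inactive means the rest.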 Non-standard residues stand in square brackets, D forms with d. Residues, ends and D or L forms follow the SMILES beside them. pGlu = O=C1CC[C@@H](C(=O)O)N1; Thz = O=C(O)[C@@H]1CSCN1
The compounds below were run against Calcium-activated potassium channel subunit alpha-1 (Homo sapiens) + Leucine-rich repeat-containing protein 26 (Homo sapiens) (UniProt Q12791+Q2I0M4) (assay: BK channel mutant inhibitors and activators – cell-based, U2OS BacMam, thallium flux, beta subunits, selectivity assay, profiling panel (AID 1259406;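 further: initial slope of Thallos dye fluorescence rise after thallium is added; log ratio against the mean of 0.3% DMSO vehicle wells on the same plate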)). Conditions: U2OS BacMam BK variants, F380Y/Slo1WT/gamma1, at 30 µM.
Calcium-activated potassium channel subunit alpha-1 (Homo sapiens) + Leucine-rich repeat-containing protein 26 (Homo sapiens), sequence (Q2I0M4 whole entry, looked up, one chain of several): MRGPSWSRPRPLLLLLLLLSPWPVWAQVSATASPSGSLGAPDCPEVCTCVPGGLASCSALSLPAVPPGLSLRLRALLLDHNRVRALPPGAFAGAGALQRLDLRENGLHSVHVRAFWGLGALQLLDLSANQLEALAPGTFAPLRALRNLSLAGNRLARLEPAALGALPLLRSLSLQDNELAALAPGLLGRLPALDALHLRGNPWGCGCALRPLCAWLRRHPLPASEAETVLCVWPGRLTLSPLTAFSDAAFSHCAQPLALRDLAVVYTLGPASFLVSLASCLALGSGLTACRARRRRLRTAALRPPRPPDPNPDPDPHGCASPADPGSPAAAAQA

Row | SMILES | log fold change Tl+ flux
1 | O=C1CN2Cc3c(ccc(Cl)c3Cl)N=C2N1 | -0.00535 (inactive)
2 | COC(=O)C[C@](O)(CCCC(C)(C)O)C(=O)O[C@@H]1C(OC)=C[C@]23CCCN2CCc2cc4c(cc2[C@H]13)OCO4 | -0.0674 (inactive)
3 | CNCC[C@H](Oc1cccc2ccccc12)c1cccs1 | 0.0212 (inactive)
4 | O=c1[nH]c(=O)n(C2CCCO2)cc1F (stereo unspecified) | 0.0446 (inactive)
5 | CSc1nc2cc(Oc3cccc(Cl)c3Cl)c(Cl)cc2[nH]1 | -0.000443 (inactive)
6 | CN(C)CCc1c[nH]c2ccc(Cn3cncn3)cc12 | 0.0357 (inactive)
7 | COc1ccc(C[C@H](C)NC[C@@H](O)c2ccc(O)c(NC=O)c2)cc1 | 0.0199 (inactive)
8 | CC(C)C[C@H](NC(=O)[C@@H](O)[C@H](N)Cc1ccccc1)C(=O)O | -0.0684 (inactive)
9 | C[C@@H](c1ncncc1F)[C@](O)(Cn1cncn1)c1ccc(F)cc1F | 0.106 (active)
10 | CN(C)CCCC1(c2ccc(F)cc2)OCc2cc(C#N)ccc21 (stereo unspecified) | 0.0169 (inactive) and -0.0497 (inactive)
11 | CCOC(=O)c1ccc(OC(=O)CCCCCN=C(N)N)cc1 | 0.00659 (inactive)
12 | Cc1c(C(=O)NN2CCCCC2)nn(-c2ccc(Cl)cc2Cl)c1-c1ccc(I)cc1 | -0.0487 (inactive)
13 | CC(C)NCC(O)c1ccc(NS(C)(=O)=O)cc1 (stereo unspecified) | -0.004 (inactive)
14 | O=C(NC(=O)c1ccccc1Oc1ccc(Cl)cc1Cl)Nc1cc(Cl)cc(Cl)c1 | 0.0199 (inactive)
15 | CC(=O)NC[C@H]1CN(c2ccc(N3CCOCC3)c(F)c2)C(=O)O1 | -0.0237 (inactive)
16 | CC(CCCCC(=O)Nc1ccc(C(F)(F)F)cc1)NCCc1cnc[nH]1 (stereo unspecified) | 0.0127 (inactive)
17 | O=C(c1ccc(OCCN2CCCCC2)cc1)c1c(-c2ccc(O)cc2)sc2cc(O)ccc12 | -0.00263 (inactive)
18 | O=C1CC[C@@H](C(=O)N2CSC[C@H]2C(=O)O)N1 ([pGlu]-[Thz]-OH) | -0.0423 (inactive)

Row | SMILES | log fold change Tl+ flux
19 | CN/C(=C\[N+](=O)[O-])NCCSCc1csc(CN(C)C)n1 | -0.0126 (inactive)
20 | CNCC[C@@H](Oc1ccccc1C)c1ccccc1 | -0.0181 (inactive)
21 | Cc1cccc(CCN2CCC(C(=O)c3ccc(NS(C)(=O)=O)cc3)CC2)n1 | 0.0152 (inactive)
22 | CN(C)CCOc1ccc(/C(=C(/CCCl)c2ccccc2)c2ccccc2)cc1 | -0.0413 (inactive)
23 | CC(C)(S)C(N)C(=O)O (stereo unspecified) | 0.0127 (inactive)
24 | CC[C@H]1OC(=O)[C@H](C)[C@@H](O[C@H]2C[C@@](C)(OC)[C@@H](O)[C@H](C)O2)[C@H](C)[C@@H](O[C@@H]2O[C@H](C)C[C@H](N(C)C)[C@H]2O)[C@](C)(O)C[C@@H](C)CN(C)[C@H](C)[C@@H](O)[C@]1(C)O | -0.014 (inactive)
25 | NCC(O)c1ccc(O)c(O)c1 (stereo unspecified) | 0.0514 (inactive)
26 | CN1CC(=O)N2[C@H](c3ccc4c(c3)OCO4)c3[nH]c4ccccc4c3C[C@@H]2C1=O | -0.0237 (inactive)
27 | COC(=O)c1sccc1NN=C(C)c1ccc(NC(=O)C(Cl)Cl)cc1 | 0.0385 (inactive)
28 | Cc1cnc(C(=O)NCCc2ccc(S(=O)(=O)NC(=O)NC3CCCCC3)cc2)cn1 | -0.0267 (inactive)
29 | C/C(=C\C(=O)OCCCCCCCCC(=O)O)C[C@@H]1OC[C@H](C[C@@H]2O[C@H]2[C@@H](C)[C@H](C)O)[C@@H](O)[C@H]1O | 0.0402 (inactive)
30 | FC(F)(F)c1cc(C=Cc2noc(-c3ccc(CN4CCCC4)cc3)n2)cc(C(F)(F)F)c1 | 0.0236 (inactive)
31 | C[C@H]1O[C@H](O[C@H]2[C@H](O)[C@@H](O)[C@@H](O[C@H]3[C@H](O)[C@@H](O)C(O)O[C@@H]3CO)O[C@@H]2CO)[C@H](O)[C@@H](O)[C@@H]1N[C@H]1C=C(CO)[C@@H](O)[C@H](O)[C@H]1O (stereo partly specified) | 0.00221 (inactive)
32 | CCCCN1CCCC1CNC(=O)c1cc(C#N)c2ccccc2c1OC (stereo unspecified) | -0.0355 (inactive)
33 | COc1ccc2[nH]c(S(=O)Cc3ncc(C)c(OC)c3C)nc2c1 (stereo unspecified) | 0.0493 (inactive)
34 | CN1[C@@H]2CCC[C@H]1CC(NC(=O)c1nn(C)c3ccccc13)C2 (stereo partly specified) | 0.00528 (inactive)
35 | COc1c(N2C[C@@H]3CCCN[C@@H]3C2)c(F)cc2c(=O)c(C(=O)O)cn(C3CC3)c12 | 0.0216 (inactive)
36 | CCN(CC)CC#CCOC(=O)C(O)(c1ccccc1)C1CCCCC1 (stereo unspecified) | -0.0619 (inactive)
